# Results filed as inconclusive are left out. Where a call stands in place of a potency, no number is given. The source holds several records for some structures; these can differ, active in one and inactive in another. The source made the active and inactive calls. Calls follow the shape of the dose curve; as a rule, active = well fitted cell-killing curve with a large enough effect in the repeat runs; inconclusive = weak or mixed curves, or effect the other way; inactive = flat fitted curve, though single readings scatter.
# Assay: qHTS RealTime-Glo MT Cell Viability Assay in HEK293 cells - 32 hour (AID 1224868); also: nearly all actives have a fitted effect of over 50% in size; as to activity change, negative = cytotoxic: top concentration of the series differs between compounds
# Settings: RealTime-Glo luminescence; series mostly up to 76.8 µM
# Description: National Center for Advancing Translational Sciences [NCATS]
# NIH Chemical Genomics Center [NCGC]
# U.S. Environmental Protection Agency [EPA]
# National Institutes of Environmental Health Sciences [NIEHS]
# National Toxicology Program [NTP]
# U.S. Food and Drug Administration [FDA]
# Measure of cell viability is critical in the cell-base assay. Analysis of cell viability is necessary for the characterization of cell responses to cytotoxic drugs and environmental stress. A RealTime-Glo MT Cell Viability Assay to monitor cell viability in real time of continues cell culture during 40 hours of compound treatment was used to screen Tox21 10K library compounds in Hek293 cells. The RealTime-Glo MT Cell Viability Assay is a nonlytic, homogeneous, bioluminescent method to measure cell viability in real time using a simple, plate-based method. The assay involves adding NanoLuc luciferase and a cell-permeant prosubstrate to cells in culture. Viable cells reduce the proprietary prosubstrate to generate a substrate for NanoLuc luciferase. This substrate diffuses from cells into the surrounding culture medium, where it is rapidly used by the NanoLuc Enzyme to produce a luminescent signal. The signal correlates with the number of viable cells, making the assay well suited for cytotoxicity studies.
# Tox21 Assay Protocol Summary:
# The mixture of Hek293 cell suspension and reagents were dispensed at 600cells/6 ul/well in 1536-well tissue culture treated black solid bottom plates using a Multidrop dispenser. After the assay plates were incubated at a 37 C/5% CO2 incubator for 5 hours, 23 nL of compounds dissolved in DMSO, positive and negative controls was transferred to the assay plate by a pintool work station. The plates were incubated at 37 C for 40 hours. The luminescence intensity were measured at 0h, 8h, 16h, 24h, 32h and 40h time points using ViewLux plate reader during compound treatment.
# Potency is read from the fitted curve at half-maximal effect.
Compound,Potency,"activity change, negative = cytotoxic"
O=C(O)c1ccc(C(=O)O)cc1,inactive,
O=C(O)c1ccccc1C(c1ccc(O)cc1)c1ccc(O)cc1,inactive,
Nc1cc([N+](=O)[O-])ccc1O,inactive,
C#CCN(C)Cc1ccccc1,inactive,
O=C(O)c1cc(=O)c2c(OCC(O)COc3cccc4oc(C(=O)O)cc(=O)c34)cccc2o1,inactive,
O=C(O)CCCCCCCCCCC(=O)O,inactive,
CC(=O)Nc1cccc(O)c1,inactive,
O=C(Oc1ccccc1)c1ccccc1,inactive,
CC(=O)CC(=O)Nc1ccccc1C,inactive,
Fc1ccc(Br)cc1,inactive,
CCCCCC(N)=O,inactive,
OCC(CO)(CBr)CBr,inactive,
CC[C@H](C)C(=O)O[C@H]1C[C@@H](C)C=C2C=C[C@H](C)[C@H](CC[C@@H]3C[C@@H](O)CC(=O)O3)[C@H]21,inactive,
C[C@H]1C[C@@H]2[C@H]([C@@H](O)C[C@@]3(C)[C@H]2CC[C@]3(O)C(=O)CO)[C@@]2(C)C=CC(=O)C=C12,inactive,
CCCCCCCCCC,inactive,
COc1ccc(Cl)cc1C(=O)NCCc1ccc(S(=O)(=O)NC(=O)NC2CCCCC2)cc1,inactive,
C/C=C1/CC2C=CC1C2 (stereo not given),inactive,
O=c1[nH]c(=O)n([C@H]2CCCO2)cc1F,inactive,
C=CCOC(=O)c1ccccc1C(=O)OCC=C,inactive,
COCCCOc1ccnc(CS(=O)c2nc3ccccc3[nH]2)c1C (stereo not given),9.74 µM (active) and inactive,

Compound,Potency,"activity change, negative = cytotoxic"
O=C(O)[C@H](O)[C@@H](O)[C@H](O)[C@H](O)CO,inactive,
O=c1[nH]c(=O)n([C@H]2C[C@H](O)[C@@H](CO)O2)cc1Br,inactive,
CCCCCCCCC/C=C/CC1CC(=O)OC1=O (stereo not given),inactive,
CCCCC(CC)COC(=O)C(C#N)=C(c1ccccc1)c1ccccc1 (stereo not given),inactive,
CC1CCC2CC1C2(C)C (stereo not given),inactive,
C[Si](O[Si](C)(C)C)O[Si](C)(C)C,inactive,
C#C[C@]1(O)CC[C@H]2[C@@H]3CCC4=CC(=O)CC[C@@H]4[C@H]3CC[C@@]21C,inactive,
OCCOCCOCCO,inactive,
Cc1cc(C)c(C)cc1C,inactive,
CCC(O)OCCCOC (stereo not given),inactive,
O=C(O)CC(C(=O)O)C(CC(=O)O)C(=O)O (stereo not given),inactive,
CN(C)CCC(c1ccc(Cl)cc1)c1ccccn1 (stereo not given),inactive,
C[C@H]1C[C@H]2[C@@H]3CCC4=CC(=O)C=C[C@]4(C)[C@@]3(F)[C@@H](O)C[C@]2(C)[C@@]1(O)C(=O)CO,inactive,
CCCCCC/C(C=O)=C\c1ccccc1,inactive,
CCCCCCCC(=O)OC,inactive,
CC(=O)Nc1ccccc1,inactive,
O=C(O)c1cc(C(=O)O)cc(S(=O)(=O)O)c1,inactive,
CC(=O)CC(=O)Nc1ccccc1,inactive,
CC(=O)OCC(=O)[C@@]12N=C(C)O[C@@H]1C[C@H]1[C@@H]3CCC4=CC(=O)C=C[C@]4(C)[C@H]3[C@@H](O)C[C@@]12C,inactive,
CCN(CC)CCCC(C)Nc1ccnc2cc(Cl)ccc12 (stereo not given),,-16.4% [at 6.97 µM] (inactive)
